Test results: the supplement of paper PMC4166925
± gives the standard deviation of the averaged measurements. Over roughly 33,000 sequences, “E-score (dimensionless, -0.5 to 0.5)” has its median near -0.049; the highest 2% begin near 0.37. This excerpt belongs to a sample that is enriched for the highest values.

test system: T1, PmTbr T-box DNA-binding domain (GST fusion); test: PBM E-score of 8-mer (E-score (dimensionless, -0.5 to 0.5)); Tbr is Tbrain of the sea star Patiria miniata (Pm) or the sea urchin Strongylocentrotus purpuratus (Sp); higher = stronger binding preference; conditions: the construct has about 5 more residues each side
T1 sequence: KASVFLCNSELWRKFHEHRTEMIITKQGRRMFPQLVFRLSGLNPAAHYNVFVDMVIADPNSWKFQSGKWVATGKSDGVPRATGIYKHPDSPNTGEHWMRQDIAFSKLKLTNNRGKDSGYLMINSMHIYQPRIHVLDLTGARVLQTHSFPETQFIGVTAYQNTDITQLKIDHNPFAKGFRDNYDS
Procedure: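 Universal protein-binding microarray (Agilent AMADID 016060, 60-bp probes with a 35-bp variable region) incubated with 200 nM GST-fused Patiria miniata Tbr T-box DNA-binding domain (residues 272-466) in PBS pH 7.5. Scored for every ungapped 8-mer (given with its reverse complement) by the Universal PBM Analysis Suite as E-score (modified Wilcoxon-Mann-Whitney enrichment, range -0.5 to 0.5; >0.45 counts as bound) and Z-score of median probe intensity. Two replicate arrays (datasets 1 and 2).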

In order of rising “PBM E-score of 8-mer” value:
1. ATCTTACC  -0.327 ± 0.021
2. ACTAGACC  -0.3241 ± 0.0027
3. AAATGGCC  -0.316 ± 0.0079
4. AGCTCCCA  -0.308 ± 0.076
5. GTTCCGGA  -0.29 ± 0.027
6. CTCTCTGA  -0.253 ± 0.021
7. ATTCCCAG  -0.25 ± 0.009
8. CATCAAGA  -0.245 ± 0.022
9. AGAGCATC  -0.226 ± 0.1
10. CCGCTACG  -0.186 ± 0.064
11. CTCGGGAC  -0.18 ± 0.058
12. ATCTTAAT  -0.171 ± 0.13
13. AAGCAGTC  -0.167 ± 0.023
14. CAAATACA  -0.164 ± 0.0057
15. ATGCTAGA  -0.158 ± 0.055
16. ACTACGTA  -0.156 ± 0.012
17. CCTACCCC  -0.152 ± 0.039
18. CGCTCGGC  -0.148 ± 0.02
19. CGGGGCAA  -0.147 ± 0.097
20. GGACTTGA  -0.145 ± 0.015
21. ACGAAGCT  -0.143 ± 0.014
22. CCTAATAG  -0.122 ± 0.052
23. CCCAAACG  -0.119 ± 0.045
24. AAAGACGT  -0.108 ± 0.008
25. GACTGCGC  -0.107 ± 0.044
26. ACTATGCC  -0.0992 ± 0.096
27. AGGCACGG  -0.0977 ± 0.04
28. TAGTGGGA  -0.0944 ± 0.019
29. CTTATGGC  -0.0928 ± 0.041
30. AGTATTGG  -0.0858 ± 0.022
31. TAAACCCA  -0.0858 ± 0.0046
32. CTGCTCAA  -0.0839 ± 0.036
33. AAGCGAAA  -0.083 ± 0.07
34. GAACCGTC  -0.07 ± 0.048
35. CCCCTAGG  -0.0463 ± 0.05
36. AGCGAAAG  -0.0461 ± 0.031
37. GGGTTGAA  -0.0332 ± 0.073
38. ATCGTCAT  -0.0319 ± 0.033
39. CTAGTAGA  -0.0181 ± 0.012
40. AGTGAGGG  -0.0175 ± 0.1
41. CTCGAAGC  -0.0159 ± 0.011
42. AACCTAGG  -0.0117 ± 0.074
43. GGAGGAGA  -0.011 ± 0.0051
44. GTGTATCA  -0.00951 ± 0.055
45. AGCTTCAT  -0.00536 ± 0.11
46. GAGCTAGA  -0.00238 ± 0.087
47. AACTGTGG  0.00267 ± 0.0079
48. ACAGTGTA  0.0105 ± 0.032
49. GCCTACCA  0.015 ± 0.093
50. AAATAACC  0.0174 ± 0.057
51. ATATGTTG  0.0196 ± 0.038
52. ATGATAAC  0.0197 ± 0.036
53. GTATCCAC  0.0223 ± 0.03
54. ACGCGCAT  0.0257 ± 0.033
55. CCCATTTA  0.0289 ± 0.005
56. GAGTTACA  0.0401 ± 0.024
57. ACGGGCGC  0.0455 ± 0.05
58. ATCGTCAA  0.0469 ± 0.0067
59. GCTGTTGA  0.0473 ± 0.023
60. AGCGAACG  0.0481 ± 0.02
61. AGCGAATA  0.0489 ± 0.053
62. AACACAGC  0.0601 ± 0.048
63. CTTTGCGA  0.0629 ± 0.022
64. ATGCTAAC  0.0631 ± 0.061
65. CAGTGTGC  0.0644 ± 0.04
66. AGGTGCTC  0.0655 ± 0.042
67. TCACCCGA  0.0689 ± 0.025
68. GTTAAGCA  0.0703 ± 0.02
69. ATGCGATA  0.0765 ± 0.014
70. CGAAAGTC  0.0804 ± 0.023
71. CCCACGCC  0.08239 ± 0.00072
72. CGCTTTCA  0.0848 ± 0.014
73. AACCTAGC  0.088 ± 0.041
74. GACAGGAA  0.08894 ± 0.00038
75. CCACCCGC  0.0903 ± 0.013
76. CGTGTAGA  0.0938 ± 0.0091
77. GACAGCGC  0.0941 ± 0.072
78. GCACTAGC  0.0942 ± 0.018
79. CCAGAGGC  0.0947 ± 0.07
80. CCTTCCAC  0.0992 ± 0.017
81. GAACGACA  0.106 ± 0.025
82. TACACATA  0.115 ± 0.032
83. ACTGTTGA  0.123 ± 0.062
84. ATGCGAAC  0.13 ± 0.018
85. CACCACAG  0.131 ± 0.004
86. ATTGTCAG  0.134 ± 0.026
87. CTCGTCAA  0.141 ± 0.04
88. AAGTGTAG  0.147 ± 0.012
89. GACTTCTC  0.148 ± 0.065
90. GCACCCGA  0.15 ± 0.0018
91. ATGTGTTC  0.156 ± 0.025
92. CTGTGTTA  0.158 ± 0.045
93. CACTTAAA  0.158 ± 0.01
94. ATCACGCA  0.167 ± 0.0099
95. GAGTGTAA  0.169 ± 0.061
96. CTGCGATA  0.169 ± 0.046
97. CTGCGACA  0.172 ± 0.015
98. ATGTGCTG  0.1768 ± 0.001
99. TAGTGTAA  0.185 ± 0.072
100. AAGTGGGG  0.189 ± 0.07
101. CTGCTAAA  0.21 ± 0.071
102. CAACTGTG  0.231 ± 0.015
103. GTGTGCCA  0.237 ± 0.025
104. TTGCTAAA  0.241 ± 0.078
105. GTTGTTGA  0.245 ± 0.029
106. AAGTGCGG  0.247 ± 0.0065
107. ATTGTCAA  0.248 ± 0.039
108. CAGTGTGG  0.249 ± 0.013
109. CACTTTCG  0.258 ± 0.004
110. GAGTGTGC  0.2606 ± 0.00088
111. ATGGTGAC  0.262 ± 0.049
112. GTGTGTTA  0.274 ± 0.012
113. AGTGTTTG  0.275 ± 0.036
114. CTTGTCGC  0.277 ± 0.012
115. TAGTGAGA  0.278 ± 0.022
116. ACCTGGCA  0.288 ± 0.011
117. AGGTGCGC  0.293 ± 0.023
118. CGTGTTGA  0.295 ± 0.028
119. CTTGTCAA  0.305 ± 0.034
120. CTCACGCA  0.306 ± 0.019
121. AACACATG  0.317 ± 0.013
122. CTGCTAAC  0.318 ± 0.029
123. CACCTAGA  0.324 ± 0.028
124. CTGCGAAC  0.324 ± 0.013
125. CGCGAACC  0.328 ± 0.0044
126. AAGACACC  0.3306 ± 0.0024
127. GTCGTCAC  0.3318 ± 0.0028
128. ATGCGACA  0.3323 ± 0.0011
129. GCACCCGC  0.333 ± 0.012
130. ATCACGCG  0.334 ± 0.023
131. GTGATAAA  0.339 ± 0.07
132. AAGTGTGT  0.34 ± 0.03
133. TTGCGAAA  0.349 ± 0.034
134. CGCGAAAC  0.355 ± 0.0087
135. AGTGTTGC  0.3558 ± 0.0028
136. CACACATA  0.365 ± 0.021
137. AAGTGTGC  0.368 ± 0.0052
138. CTGCGAAA  0.368 ± 0.0074
139. CGCGAAAG  0.3697 ± 0.0008
140. ATCACGCC  0.372 ± 0.017
141. AACACATA  0.373 ± 0.0082
142. CGCGAACG  0.375 ± 0.017
143. ACACCCGC  0.376 ± 0.011
144. AACACATC  0.378 ± 0.013
145. AAGTGTAA  0.381 ± 0.05
146. GTGCTAGA  0.382 ± 0.0098
147. AAGTGTGG  0.3837 ± 0.00044
148. AGTGTTGG  0.3857 ± 0.0032
149. CTCACGCC  0.3929 ± 0.00041
150. CTCGTCAC  0.3943 ± 0.0029
151. AGTGTTGA  0.395 ± 0.022
152. CAGTGTGA  0.3958 ± 0.0034
153. ATGTGTTG  0.398 ± 0.008
154. ATCGTCAC  0.403 ± 0.0068
155. CTTGTCAC  0.405 ± 0.015
156. GTGATAAC  0.406 ± 0.02
157. GTGCGACA  0.412 ± 0.021
158. AGGTGCTG  0.414 ± 0.019
159. CACCTAGC  0.418 ± 0.0047
160. ACACCCGA  0.422 ± 0.012
161. ATTGTCAC  0.427 ± 0.016
162. AGGTGCGG  0.434 ± 0.011
163. GTGCTAAA  0.435 ± 0.007
164. GTGCGATA  0.4351 ± 0.0025
165. CACCTAGG  0.436 ± 0.01
166. ATGTGTTA  0.446 ± 0.0057
167. TAGTGTGA  0.446 ± 0.0044
168. GTGCTAAC  0.453 ± 0.0072
169. GGTGTTGA  0.4746 ± 0.0036
170. GAGTGTGA  0.4754 ± 0.0017
171. GTGCGAAC  0.4794 ± 0.0017
172. GTGCGAAA  0.4814 ± 0.0014
173. AAGTGTGA  0.48967 ± 0.00029
